# Screens from PubChem.
# Hits are enriched below; roughly 21% of the tested compounds scored in any of these assays.
# ClpP mod: qHTS Assay for Activators of ClpP; ATP-dependent Clp protease proteolytic subunit (Bacillus subtilis (strain 168)), P80244; purified B. subtilis ClpP, FRET peptide cleavage, 20 min; Potency, µM (series often up to 57.5 µM), for the others: top-dose activity change, negative = active; actives 1.9% (n = 340,000); active = well fitted falling curve with a large enough effect; inconclusive = small, poorly fitted or top-dose-only effect; inactive = no such curve, though single readings can be large or run the other way; also: potency is read from the fitted curve at half-maximal effect; the source files actives as falling curves though it sought activators and does not explain the sign; nearly all actives have a fitted effect of over 65% in size
# Target sequence (P80244 whole entry, looked up): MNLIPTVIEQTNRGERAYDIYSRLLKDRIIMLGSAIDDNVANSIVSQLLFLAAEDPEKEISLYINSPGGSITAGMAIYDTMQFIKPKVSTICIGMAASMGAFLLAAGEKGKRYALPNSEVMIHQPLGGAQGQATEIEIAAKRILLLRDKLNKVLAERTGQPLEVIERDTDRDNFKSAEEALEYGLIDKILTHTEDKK
#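 ClpP 10 microg/mL final, pH 8 Tris/KCl buffer with BSA, glycerol, Tween-20; compound pinned in; FRET-FV substrate; RT 20 min; Ex320/Em430; ΔFRET vs ADEP 5.8 microM, DMSO, no enzyme.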
# D3 ag: D3 dopamine receptor (human) agonism; AID 652048; D3R DiscoveRx beta-arrestin cells, luminescence, 90 min; max activation, %; actives 0.58% (n = 410,000); in the data active = max activation above about 30%; also: 0% is about no effect
# Target sequence (P35462 whole entry, looked up): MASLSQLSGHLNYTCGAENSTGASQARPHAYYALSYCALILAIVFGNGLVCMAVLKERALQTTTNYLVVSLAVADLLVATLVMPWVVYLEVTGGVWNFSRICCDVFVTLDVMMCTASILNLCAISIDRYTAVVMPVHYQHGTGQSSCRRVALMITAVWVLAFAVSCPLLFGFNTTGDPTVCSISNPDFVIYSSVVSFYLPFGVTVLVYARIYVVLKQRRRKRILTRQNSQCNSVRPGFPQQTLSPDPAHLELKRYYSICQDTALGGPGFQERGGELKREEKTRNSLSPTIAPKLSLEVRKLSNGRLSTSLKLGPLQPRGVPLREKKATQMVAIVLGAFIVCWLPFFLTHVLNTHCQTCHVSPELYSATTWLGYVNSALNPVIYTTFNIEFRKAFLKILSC
#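 Cells at 1500/well, incubated overnight, then treated with pinned compounds (dopamine as control) for 90 min at 37 degrees C. DiscoveRx reagent added for 30 - 60 minutes at room temperature; luminescence read.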
# TDP1 cell noCPT: qHTS for Inhibitors of human tyrosyl-DNA phosphodiesterase 1 (TDP1): qHTS in cells in absence of CPT | AID 686978, 2013 | Potency, µM (top dose mostly 46.2 µM), without a hit: at the top dose activity change, negative = growth inhibition, most hits filed as inhibitors | actives 15% (n = 420,000) | DT40 Tdp1-/- hTDP1 cells, no CPT, ATP luminescence, 48 h; also: potency is read from the fitted curve at half-maximal effect; % is scaled to controls: 0 for no effect and ±100 for the full control effect; nearly all actives have a fitted effect of over 55% in size
#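 Growth kinetics read by CellTiter-Glo luminescence after ≥48 hr at 37 °C. Cells: DT40 Tdp1-/- stably carrying human TDP1, 400 per well, compound exposure in the absence of CPT (DMSO vehicle).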
# DRD3 antagonist: D3 dopamine receptor (human) antagonism; D3R cells, DiscoveRx beta-arrestin luminescence, antagonist mode; hits give low values; max response, negative = inhibition, %; actives 2.5% (n = 360,000); in the data active = max response below about -50%; inconclusive = no clear call, values can overlap the other calls; also: % is scaled to controls: 0 for no effect and ±100 for the full control effect
#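 Cells expressing the human receptor were seeded at 1500 cells/well, incubated overnight at 37 degrees C in 5% CO2, then exposed to library compounds with dopamine controls for 90 minutes at 37 degrees C before luminescent detection.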
# IL1B secr inh: blocks inflammasome-driven IL-1 beta release | activity change, % at 57.5 µM | THP-1 LPS/ATP IL-1B secretion, AlphaLISA, 16 h; hits give low values | actives 4.7% (n = 360,000); in the data active = activity change below about -50%; inconclusive = mostly about -30% to -49%; also: % is scaled to controls: 0 for no effect and ±100 for the full control effect
#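 Secreted IL-1B measured by AlphaLISA bead assay after 16 h compound exposure of THP-1 cells; compounds (final up to 57.5 uM) added 1 h before LPS (250 ng/mL) and ATP (1.25 mM) stimulation; lower signal means less secretion.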
# DT40 TDP1 CPT: DT40-hTDP1 cell growth loss with CPT. chicken DT40 Tdp1-/-;hTDP1 cells + 20 nM CPT, ATP luminescence, 48 h. actives 12% (n = 420,000). Potency, µM (doses to about 46.2 µM), for inactives: top-dose activity change, negative = growth inhibition, actives largely listed as inhibitors; also: potency is read from the fitted curve at half-maximal effect; % is scaled to controls: 0 for no effect and ±100 for the full control effect; nearly all actives have a fitted effect of over 55% in size
#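 Chicken DT40 Tdp1-/- cells stably complemented with human TDP1 were seeded at 400 cells/well in medium containing 20 nM camptothecin, exposed to pin-transferred compounds, and grown at 37 °C for at least 48 hr. Viability was read as ATP luminescence.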
# The depositor's hits bear a star; ? = inconclusive; nt = no result shown; [ ] = another dose, or the depositor's remark. Unless noted, calls follow the shape of the dose curve; as a rule, active = well fitted inhibition curve with a large enough effect; inconclusive = small, poorly fitted or top-dose-only effect; inactive = flat fitted curve, though single readings scatter.
SMILES,ClpP mod,D3 ag,TDP1 cell noCPT,DRD3 antagonist,IL1B secr inh,DT40 TDP1 CPT
COc1ccc(N2CCN(CCCNC(=O)c3ccc4nc(CCc5ccccc5)oc4c3)CC2)cc1,36%,0,16µM*,nt,nt,15µM*
COc1ccc(NC(=O)c2cc(C3CC3)nc3c2c(C)nn3-c2ccc(C)cc2)cc1OC,-1%,0,?,nt,nt,?
CSc1ccc(CCNS(=O)(=O)c2cc(-c3cc(C)no3)ccc2C)cc1,1%,13,21µM*,nt,nt,?
COc1ccc(CCC(=O)NNC(=O)Nc2ccc(C(C)C)cc2)cc1,-3%,-3,12%,-9,7,-9%
COC(=O)c1ccc(Cn2c(SCc3cccc(C)c3)nc3ccncc32)cc1,-2%,-13,16µM*,nt,nt,?
Cc1ccc(S(=O)(=O)c2cc3c(=O)n4ccccc4nc3n(CCCN3CCOCC3)c2=N)cc1C,3%,-6,7%,-16,-72*,?
C/C(=C\c1ccccc1)C(=O)NCc1ccco1,2%,-1,-14%,0,-7,-22%
COc1ccc(C(=O)Oc2c(Sc3ccccc3)c(C)nn2-c2ccccc2)cc1OC,-8%,4,?,nt,nt,?
CCOc1ccc(NC(=O)Cn2cnc3nc4c(cc3c2=O)CCCC4)cc1,-2%,4,-30%,nt,nt,?
Cc1ccc2ccc(C(Nc3ccccc3)c3ccc(C(C)C)cc3)c(O)c2n1 (stereo not drawn),-1%,2,12µM*,23,69,15µM*
COc1cccc(CNC(=O)CSC2=Nc3ccccc3C3=NC(C(C)C)C(=O)N23)c1 (stereo not drawn),?,-11,-25%,nt,nt,2%
CCOC(=O)C1CCN(C(=O)c2cc(S(=O)(=O)N3CCOCC3)ccc2C)CC1,-1%,1,6%,0,18,-16%
CCOC(=O)CNC(=O)CSc1nnc(Cn2c(=O)sc3ccccc32)n1-c1ccccc1C,0%,-13,?,12,-94*,?
COc1cccc(NC(=O)CC2C(=O)NC3CCCCC3N2C(=O)c2ccccc2)c1 (stereo not drawn),nt,4,-3%,0,21,6%
Cc1ccc(O)c(-c2ccnc3cc(-c4ccc(Cl)cc4)nn23)c1,-29%,24,?,nt,nt,-20%
CCOc1cc(NC(=O)c2ccccn2)c(OCC)cc1NC(=O)c1cccc(C)c1,0%,-1,1.8µM*,6,-2,4.1µM*
C=CCc1cccc2cc(C(=O)Nc3ccccc3C(=O)O)c(=O)oc12,nt,29,?,128,8,?
CC(C)c1ccc(NC(=O)c2ccc(F)c(S(=O)(=O)N3CCCCCC3)c2)cc1,0%,3,?,nt,nt,?
Cc1ccc(S(=O)(=O)N2CCc3cc(C(=O)Nc4c(C)cccc4C(C)C)ccc32)cc1,2%,3,?,nt,nt,?
COCCn1c(=O)[nH]c(=O)c2c1nc(-c1ccc(-c3ccc(Cl)cc3[N+](=O)[O-])o1)n2Cc1ccccc1,-14%,-2,23µM*,10,39,16µM*
CCCc1c(O)c2ccccc2n(-c2ccccc2)c1=O,5.6µM*,0,-16%,1,11,-23%
COc1cc(/C=C/C(=O)OCC(=O)Nc2ccc3c(c2)OCCO3)ccc1O,-4%,-23,16µM*,-19,24,?
CSc1ccc(S(=O)(=O)Nc2ccc3c(c2)NC(=O)CC3)cc1,nt,4,23µM*,13,16,?
O=C(Nc1nc2ccccc2[nH]1)Nc1ccccc1F,nt,-9,?,-12,-8,-11%
Cc1nnc(SCC(=O)N2c3ccccc3Sc3ccccc32)n1N,0%,1,1%,-8,4,-2%
SMILES,ClpP mod,D3 ag,TDP1 cell noCPT,DRD3 antagonist,IL1B secr inh,DT40 TDP1 CPT
COc1ccc(-c2cc(C)no2)cc1S(=O)(=O)NCc1ccco1,-8%,-11,?,nt,nt,?
CCOc1ccc(Nc2nc(Cl)nc(NCCO)n2)cc1,-1%,-20,-16%,-11,-3,-11%
COc1ccc(N2CC(NC(=O)/C=C\c3ccc4c(c3)OCO4)CC2=O)cc1OC (stereo not drawn),4%,7,-15%,nt,nt,2%
COc1ccc(NC(=O)CSC2=Nc3ccccc3C3=NC(CCC(=O)NCc4ccc(F)cc4)C(=O)N23)cc1Cl (stereo not drawn),-8%,10,15µM*,nt,nt,?
CC(=O)c1ccc(F)c(-c2cc(C)cc3c2OC(CNC(=O)c2cccnc2)C3)c1 (stereo not drawn),nt,nt,?,nt,nt,21%[9.04 µM]
COCC(=O)N1CCC[C@@]2(CCN(Cc3ccc(C#N)cc3)C2)C1,nt,nt,-2%,nt,nt,0%
C/C(=N\NC(=O)c1nnn(-c2nonc2N)c1CN1CCCCCC1)c1ccc(Br)cc1,1%,-11,-15%,-16,-9,-4%
COc1ccc(-c2cc3ncc(-c4ccccc4)c(N)n3n2)cc1,nt,-5,?,0,-55*,?
COC(=O)c1ccc(C2C(C#N)=C(N)Oc3cc(N)ccc32)cc1 (stereo not drawn),nt,-16,-3%,13,-14,0.92µM*
COc1ccc(/C=C2\C(=O)N(c3c(Cl)cc(Cl)cc3Cl)N=C2NC(=O)c2cccc([N+](=O)[O-])c2)cc1,0%,-12,?,-6,-105*,18µM*
CCn1c(SCC(=O)Nc2ccc(N3CCOCC3)cc2)nnc1-c1ccncc1,nt,-9,-15%,11,7,-2%
Cc1c(NC(=O)c2ccccc2)cc(C(C)C)c(O)c1S(=O)(=O)c1ccc(Cl)cc1,-4%,0,?,nt,nt,21µM*
CC(Sc1cn(CCNC(=O)c2ccccc2F)c2ccccc12)c1ccccc1 (stereo not drawn),-4%,7,21µM*,nt,nt,?
CCC(c1nnnn1-c1c(C)cccc1C)N1CCN(CC)CC1 (stereo not drawn),-2%,2,-10%,14,9,-2%
Clc1ccc(CN2C3=NCCN3c3ccccc32)cc1,-1%,0,?,-27,?,13µM*
COC(=O)[C@H]1C[C@@]2(O)CN(S(=O)(=O)c3ccc(C)cc3)C[C@@]2(OC(=O)NC2CC2)C[C@H]1C(=O)OC,-4%,2,-27%,3,9,4%
O=C(CC1C(=O)NC2CCCCC2N1C(=O)c1ccc([N+](=O)[O-])cc1)Nc1ccccc1 (stereo not drawn),-1%,-8,16µM*,18,10,?
COCCN(C(=O)c1cc(OC)c(OC)c(OC)c1)c1c(N)n(Cc2ccccc2)c(=O)[nH]c1=O,nt,2,-10%,-19,-2,3%
